Results on 31 molecules are retold here after ChEMBL document CHEMBL1157539, “Thousands of chemical starting points for antimalarial lead identification” (Nature, 2010).

Holding throughout (type): functional
Assay [1] has as its system Plasmodium falciparum. As to the kind of experiment: GSK_TCMDC: Inhibition of Plasmodium falciparum 3D7 in whole red blood cells, using parasite LDH activity as an index of growth. Test compounds present at 2uM.
For assay [2], the system named is Plasmodium falciparum. Description: GSK_TCMDC: Inhibition of Plasmodium falciparum Dd2 in whole red blood cells, using parasite LDH activity as an index of growth. Test compounds present at 2uM.
A further assay concerns HepG2. As to the kind of experiment: GSK_TCMDC: Percent inhibition of human HepG2 cell line. Test compounds present at 10uM.

Each structure is given as a SMILES string.

In the case of `COc1ccccc1NC(=O)Nc1cccc(-c2ccc(-c3nc4cc(C(F)(F)F)ccc4[nH]3)cc2)c1`, the Inhibition with Plasmodium falciparum [1] is 100%; in the assay with Plasmodium falciparum [2], 76%; in the assay with HepG2, 28%.
Consider `O=C(c1cncc(-c2ccccc2)c1)N(Cc1cncn1Cc1ccccc1F)CC1CC1`, for which the results for the Inhibition in the assay with Plasmodium falciparum [1], with Plasmodium falciparum [2] and in the assay on HepG2 were 100%, 0% and 0%, respectively.
Turning to `O=C(Nc1ccccc1)N1CCOC(CCN2CCC(F)(F)CC2)(c2ccc(Cl)c(Cl)c2)C1` (stereo not drawn), the Inhibition worked out at 100% in the assay on Plasmodium falciparum [1], 100% in the assay on Plasmodium falciparum [2] and 20% in the assay with HepG2.
Take `C#CCNC(=O)c1ccc(-c2ccnc(Nc3cccc(CCCN4CCOCC4)c3)n2)s1`: the Inhibition in the assay on Plasmodium falciparum [1] is on record as 82%; with Plasmodium falciparum [2] it was 45%; with HepG2, 54%.
With `COc1ccc(NC(=O)C2c3ccccc3C(=O)N(CC(C)C)C2c2cccs2)cc1OC` (stereo not drawn), the figures for the Inhibition with Plasmodium falciparum [1], in the assay on Plasmodium falciparum [2] and in the assay on HepG2 were 100%, 98% and 6%, respectively.
For the molecule `COc1ccc(C(=O)C2CCN(CCCCNC(=O)c3ccc(NC(=O)c4cc(Cl)cc(Cl)c4)cc3)CC2)cc1`, the figures for the Inhibition in the assay with Plasmodium falciparum [1], with Plasmodium falciparum [2] and with HepG2 were 100%, 84% and 35%, respectively.
For `O=C(/C=C/c1ccc(C(F)(F)F)cc1)NCCCCCN1CCC(c2c[nH]c3ccccc23)CC1`, the values for the Inhibition in the assay on Plasmodium falciparum [1], in the assay with Plasmodium falciparum [2] and with HepG2 were 100%, 22% and 96%, respectively.
As for `COc1cc(NC(=O)c2sc(-c3ccc(Cl)cc3)cc2NC(=O)c2ccncc2)ccc1OCCN1CCCC1`, the Inhibition with Plasmodium falciparum [1], in the assay with Plasmodium falciparum [2] and in the assay with HepG2 was 100% throughout.
Take `CN1CCCc2cc(NC(=O)c3cc(-c4ccc(Cl)cc4)cs3)ccc2C1.O=C(O)C(F)(F)F`: the Inhibition is 100% in the assay on Plasmodium falciparum [1], 34% in the assay with Plasmodium falciparum [2] and 15% with HepG2.
On to `Fc1ccc(Nc2ccnc3cc(-c4ccc(CN5CCOCC5)o4)ccc23)c(Cl)c1`, for which the Inhibition in the assay with Plasmodium falciparum [1] worked out at 100%; in the assay with Plasmodium falciparum [2] it was 100%; in the assay with HepG2, 42%.
For the molecule `O=C(Nc1ccc(N2CCCCC2)c(Cl)c1)c1ccco1`, the Inhibition with Plasmodium falciparum [1] is recorded as 96%; with Plasmodium falciparum [2], 95%; with HepG2, 0%.
Taken in the same sequence, the figures for `Nc1ncc(-c2ccsc2)c2ccc(-c3ccc4cn[nH]c4c3)cc12` were 95%, 41% and 18%.
For `O=C(NC(NC(=S)Nc1ccc([N+](=O)[O-])cc1)C(Cl)(Cl)Cl)c1cccc(Cl)c1` (stereo not drawn), the Inhibition is given as 97% with Plasmodium falciparum [1], 100% with Plasmodium falciparum [2] and 24% in the assay with HepG2.
For `O=C(/C=C/c1ccc(Cl)c(Cl)c1)NCCCCCN1CCN(C(=O)Nc2ccc(Cl)c(C(F)(F)F)c2)CC1`, the Inhibition in the assay on Plasmodium falciparum [1] was 100%; with Plasmodium falciparum [2] it was 0%; with HepG2, 22%.
The corresponding values for `Oc1ccc(CN2CCC(N3CCN(CCc4ccccc4)CC3)C(O)C2)cc1Cl` (stereo not drawn) are 100%, 77% and 0%.
As to `CCC(=O)Nc1ccc(C(O)CN2CCC3(C=Cc4ccccc4O3)CC2)cc1` (stereo not drawn), the Inhibition is recorded as 93% in the assay on Plasmodium falciparum [1], 47% in the assay on Plasmodium falciparum [2] and 48% with HepG2.
For the molecule `O=C(Nc1ccc(Cl)cc1)Nc1ccc(-c2ccc(-c3nc4ccccc4[nH]3)cc2)cc1`, the Inhibition is recorded as 100% in the assay on Plasmodium falciparum [1], 99% in the assay with Plasmodium falciparum [2] and 47% in the assay on HepG2.
With `CS(=O)(=O)c1cc2c(Nc3ccc(N4CCOCC4)cc3)c(C(N)=O)cnc2cc1Br.Cl`, the Inhibition in the assay on Plasmodium falciparum [1] amounted to 100%; in the assay with Plasmodium falciparum [2], 89%; with HepG2 it was 0%.
The corresponding values for `O=C(NCCCCN1CCC(c2ccc3ccccc3c2O)CC1)c1ccc(NC(=O)c2ccc(Cl)cc2)cc1` are 100%, 89% and 34%.
Taken in the same sequence, the figures for `CC(C)COc1cc(C(=O)Nc2cnc3ccccc3c2)ccc1[N+](=O)[O-]` were 97%, 56% and 19%.
The corresponding values for `CCCc1cc(Cc2cnc(N)nc2N)ccc1OCCCCCC(=O)O.Cl` are 97%, 0% and 3%.
Consider `Cc1ccc(Cl)cc1NC(=O)c1c(-c2ccccc2Cl)noc1C`, for which the figures for the Inhibition with Plasmodium falciparum [1], in the assay on Plasmodium falciparum [2] and in the assay with HepG2 were 88%, 37% and 9%, respectively.
As for `Cc1nc(O)c2c(ccc3ccc(CNc4ccc(C(=O)N[C@@H](CCC(=O)O)C(=O)O)cc4)cc32)n1`, the Inhibition worked out at 89% with Plasmodium falciparum [1], 95% in the assay on Plasmodium falciparum [2] and 32% in the assay with HepG2.
With `CCNc1cc(C(=O)N[C@@H](Cc2ccccc2)[C@H](O)CNCc2cc(C#N)ccc2OC)cc(N2CCCC2=O)c1.O=C(O)C(F)(F)F`, the Inhibition in the assay with Plasmodium falciparum [1] is 85%; in the assay with Plasmodium falciparum [2] it was 51%; in the assay with HepG2, 0%.
Taken in the same sequence, the figures for `Cl.Nc1c2c(nc3ccc(NC(=O)CCCCCCc4ccccc4)cc13)CCCC2` were 100%, 90% and 100%.
Consider `O=C(N/C=N/c1cc([N+](=O)[O-])c(-c2ccncc2)n1-c1ccccc1)c1cccc(O)c1`, for which the Inhibition was 100% in the assay with Plasmodium falciparum [1], 56% in the assay with Plasmodium falciparum [2] and 2% in the assay on HepG2.
`Cc1ccccc1C1CCN(C2CCC(NC(=O)/C=C/c3cccc(C(F)(F)F)c3)CC2)CC1` (stereo not drawn): the Inhibition in the assay on Plasmodium falciparum [1] is on record as 100%; in the assay with Plasmodium falciparum [2], 54%; in the assay with HepG2 it was 96%.
On to `CCn1c(SCc2ccccc2)nc2c1c(=O)[nH]c(=O)n2C`, for which the Inhibition came to 96% in the assay on Plasmodium falciparum [1], 30% in the assay on Plasmodium falciparum [2] and 1% in the assay with HepG2.
Regarding `O=C(CCc1c[nH]cn1)Nc1cccc(-c2ccc(-c3nc4cc(F)ccc4[nH]3)s2)c1`, the values for the Inhibition with Plasmodium falciparum [1], in the assay with Plasmodium falciparum [2] and in the assay on HepG2 were 100%, 69% and 17%, respectively.
In the case of `CCn1c(Sc2ccc(C#N)c([N+](=O)[O-])c2)nnc1-c1ccc(Cl)cc1`, the figures for the Inhibition with Plasmodium falciparum [1], in the assay on Plasmodium falciparum [2] and in the assay on HepG2 were 97%, 93% and 0%, respectively.
Regarding `O=C(NCc1ccco1)c1ccc(S(=O)(=O)c2ccc(Cl)cc2)cc1`, the Inhibition was found to be 97% with Plasmodium falciparum [1], 95% in the assay with Plasmodium falciparum [2] and 6% in the assay on HepG2.
